# Assay results reported in ChEMBL document CHEMBL3988442, “University of Dundee, Small-Polar-MMV Screening Library” (2021).
# Out of some 48,000 compounds screened, about 13,000 (27%) showed an effect of 50% or more. Some of the results follow.
# Tested on: Wolbachia pipientis
# Assay: Anti-Wolbachia Cell-Based Screen
# Format: functional
# Parameters: scale not given: in the data most compounds retested in dose-response had high values
# Conditions: 5 µM
row,SMILES,Percent Effect [%]
1,Cn1cnnc1C1CCCN(C(=O)c2ccccc2Cl)C1 (stereo unspecified),1.344
2,Cc1ccc(-n2cc(C(=O)N3CCn4c(C)nnc4C3)nn2)cc1,111.3
3,CN1C[C@@H](NC(=O)C(C)(C)C)C[C@H]1C(=O)NCc1ncc[nH]1,-5.014
4,O=C(NC[C@H]1OC[C@@H](NC2COC2)[C@@H]1O)c1ccccc1,-18.77
5,CC(C)N(C(=O)c1ccnc(OCC(F)(F)F)c1)c1cccnc1,-10.5
6,COCCNC(=O)Cn1cc(OCc2ccccc2)c(=O)cc1CO,143.5
7,CN(Cc1nnc(C2CC2)n1C)C1CCN(CCc2ccccc2)C1 (stereo unspecified),-2.973
8,Cc1cc(-n2cncn2)ccc1C(=O)N(C)CC(F)(F)C(F)(F)F,-10.14
9,Cn1cnnc1C1CCCN(C(=O)NCCCn2cccn2)C1 (stereo unspecified),106.2
10,Cc1cc(CN2CCC(C3CCN(Cc4cccnc4)CC3)C2)[nH]n1 (stereo unspecified),-58.7
11,CC(C)c1nnc(CNc2ccc(SC(F)(F)F)cc2)o1,-0.02401
12,Cc1ccc(CN2CCC3(CCN(S(=O)(=O)c4ccccc4)C3)C2)o1 (stereo unspecified),-12.36
13,O=C(O)C(F)(F)F.c1cnc(N2CC3(CCN(C4CCOCC4)CC3)c3ccccc32)nc1,5.791
14,CC(C)N(C)S(=O)(=O)c1ccc2c(c1)CCN(C(=O)c1cccnn1)C2,105.4
15,Cc1n[nH]c(C)c1CCC(=O)NCC1CCOc2ccccc2C1 (stereo unspecified),-7.064
16,COCC(=O)N1CCN(c2cc(-n3cccc3)nc(C)n2)CC1,-19
17,N#CCCN1CCC(=Cc2ccccc2)CC1,4.186
18,COCCCn1ccc(NCc2cnc(C(C)(C)C)s2)n1,1.35
19,COc1ccc(C)cc1CN1CCCC1Cn1nc(C)nc1C (stereo unspecified),2.525
20,O=S(=O)(c1ccc(F)cc1)N1CCOC[C@H](Oc2cnccn2)C1,-9.472
21,CC(C)c1cc(C(=O)N2CCNCC2C(=O)NCc2ccncc2)on1 (stereo unspecified),-12.97
22,O=C(NC1CC1)[C@@H]1C[C@@H]2CCN(Cc3ccccc3)C[C@H]2O1.O=C(O)C(F)(F)F,-0.327
23,O=C(CCCN1CCCCC1)N1CCN(C(=O)c2ccc[nH]2)CC1,1.236
24,O=S(=O)(CCCNC1CCc2ncnn2C1)c1ccccc1 (stereo unspecified),113.7
25,CN(CCc1ccccn1)C(=O)c1ccccc1F,-16.13
26,CC(C)CS(=O)(=O)CCNC(=O)Nc1cccc2ncccc12,3.388

row,SMILES,Percent Effect [%]
1,Cc1c[nH]nc1C1CCCCN1C(=O)CNS(C)(=O)=O (stereo unspecified),91.22
2,O=C(c1cnnn1-c1ccccc1)N1CCCC(c2ccn[nH]2)C1 (stereo unspecified),106
3,CC1=C(c2ccc(C)cc2)S(=O)(=O)N=C1N1CCc2ccccc21,130.8
4,OCCN1CCN(Cc2coc(-c3ccc(Cl)cc3)n2)CC1,12.92
5,COc1ccc(Oc2cncc(C3CCCN3C(C)=O)n2)cc1 (stereo unspecified),-16.34
6,COCCN(CCOC)c1ncccc1Cl,3.894
7,CC(c1ccccc1)N(C)C(=O)CN1CCCc2cccc(F)c21 (stereo unspecified),5.525
8,COc1ccccc1NCC(=O)Nc1cnn(Cc2ccccn2)c1,-4.871
9,CNc1cncc(C2CCCN2C(=O)c2ccc3c(c2)CCC3)n1 (stereo unspecified),112.1
10,CNS(=O)(=O)Cc1ccc(CNC(=O)Nc2cn[nH]c2)cc1,-4.432
11,CCC[C@@H]1CN(S(=O)(=O)c2ccc(C)c(F)c2)C[C@H]1N(C)C,-4.153
12,CCCN1CCN(C(=O)c2cnccn2)[C@H]2CS(=O)(=O)C[C@H]21,-1.357
13,O=C(c1ccoc1)N1CCOCC2(CCN(Cc3cccs3)C2)C1 (stereo unspecified),98.93
14,COc1ccc(N(C(=O)c2cnc(C)cn2)C(C)C)cc1F,9.374
15,Cc1nc2ccc(S(=O)(=O)Nc3c(C)nn(CC(=O)O)c3C)cc2s1,96.05
16,NC(=O)NC(CC(=O)NCCc1cccc(F)c1)c1ccccc1 (stereo unspecified),-0.165
17,CCC1(CO)CCN(C(=O)c2cc(COc3ccccc3F)[nH]n2)CC1,118.9
18,O=C(CCc1ccsc1)N1CCC(n2cc(CO)nn2)CC1,-0.2022
19,COc1ccccc1CCN[C@@H]1c2ccccc2C2(CCNCC2)[C@H]1O,-1.43
20,CCOc1ccc(CN2CCCC(c3cc4ncccc4[nH]3)C2)cc1 (stereo unspecified),111.1
21,CNC(=O)c1cc2c(nc1NCC1CC1)CCN(S(=O)(=O)C1CC1)CC2,20.95
22,CCc1ccc(C(=O)N2CCCN(Cc3csc(CC)n3)CC2)o1,-14.26
23,COc1ccc(NC(C)C(=O)N2CCN(c3ncccn3)CC2)cn1 (stereo unspecified),-16.98
24,Cc1nc(CCNC(=O)NCc2cccc(N(C)C)n2)cs1,98.24
25,COCCCNC(=O)c1ccccc1S(C)(=O)=O,133.8
26,CCn1cc(NC(=O)C2CCN(Cc3noc(C(C)C)n3)CC2)cn1,3.174

row,SMILES,Percent Effect [%]
1,CC(C)N1CC[C@H](c2nc3ccc(C(F)(F)F)cc3[nH]2)C1,-4.029
2,FC(F)(F)c1cc(NCCn2ncnn2)nc(-c2cccnc2)n1,-6.298
3,Cn1cc(C(=O)CC2CCCN2C(=O)c2c[nH]c3ccccc23)cn1 (stereo unspecified),107.8
4,CC(C)COc1cncc(N2CCCC(CC(N)=O)C2)n1 (stereo unspecified),119.8
5,CC(=O)N1CCOC2(CCCN(Cc3ccc(Cl)c(C(F)(F)F)c3)C2)C1 (stereo unspecified),-8.143
6,CCc1nc(CN(C)Cc2nc(-c3ccccc3Cl)oc2C)no1,-5.34
7,CC(C)CCCC(C)NC(=O)c1ccc(OCC(N)=O)cc1 (stereo unspecified),-8.979
8,COc1ncccc1C(=O)N1CCCC1c1c(C)n[nH]c1C (stereo unspecified),-9.272
9,CCCn1cc(C(=O)n2nc(C)cc2C)c(S(=O)(=O)N2CCSCC2)n1,-15.72
10,COc1ccc(-c2nccnc2C2CCN(C(C)=O)CC2)cc1,-14.84
11,N#Cc1ccc(N2CCN(c3ncccn3)CC2)c(C(F)(F)F)c1,0.2646
12,Cc1nnc(C(C)N2CCCN(Cc3ccc(C#N)cc3)CC2)o1 (stereo unspecified),105.5
13,Cc1nc(CN2C(=O)CC[C@@H]3[C@H]2CCN3C(=O)C2CCOCC2)cs1,-12.01
14,CCC(NC(=O)C(C)C)c1ccccc1C (stereo unspecified),112
15,CCC(C)S(=O)(=O)N1CCc2nc(C3CCNCC3)ncc2C1.Cl (stereo unspecified),105.9
16,CC(C)CCOc1ccc(C(C)NC(=O)Cn2cccnc2=O)cc1 (stereo unspecified),-2.548
17,Cc1cc(C)n(CC2CCCN2C(=O)c2nccc3ccccc23)n1 (stereo unspecified),117.1
18,COc1cccc(-c2n[nH]cc2-c2nc(CN3CCCC3)no2)c1,-0.8918
19,Cc1ccc(CN(C(=O)C(C)S(C)(=O)=O)C2CC2)cc1C (stereo unspecified),-15.47
20,CCc1nc2n(n1)CCCC2NC(=O)Nc1cccc(F)c1F (stereo unspecified),-21.46
21,CCc1nc(CN(C)Cc2ncc(-c3cccs3)o2)cs1,-9.321
22,CN(Cc1nnc(C2CC2)n1C)C1CCN(Cc2ccc(F)cc2)C1 (stereo unspecified),5.91
23,COCCn1ccc2cc(C(=O)N3CCN(S(C)(=O)=O)CC3)ccc21,125.8
24,O=C(Nc1cccc(CN2CCOC2=O)c1)N1CCOCC1,-4.373
25,CCc1cc(CNC(=O)N2Cc3ccccc3N(C)CC2C)on1 (stereo unspecified),12.48
26,O=C(c1ccc[nH]1)N1CCCn2c(nnc2Cn2cccn2)C1,88.61

row,SMILES,Percent Effect [%]
1,CN1CC(=O)N(C2CCNCC2)Cc2c(NCC(C)(C)C)ncnc21,106.7
2,Cc1ccccc1Oc1ncccc1CNC1CCC1,-4.424
3,CCc1cccc(NS(=O)(=O)c2cc3c(c(C(=O)O)c2)OCCO3)c1,10.09
4,COc1ccc(C(C)NC(=O)NCCCn2cncn2)cc1F (stereo unspecified),3.932
5,O=C(CN1CCCC1c1nc(-c2ccccn2)no1)N1CCOCC1 (stereo unspecified),-3.547
6,CC(=O)NCCn1ccc(-c2ccccn2)n1,104.5
7,Cc1cc(C)cc(NS(=O)(=O)c2cc3c(c(C(=O)O)c2)OCCO3)c1,6.571
8,Cc1ccc(C)c2c(O)cc(CN[C@H]3CCCCNC3=O)nc12,-6.417
9,CCN(CC)C(=O)CN(C)Cc1nc2c(cnn2C)c(=O)[nH]1,2.851
10,CC(C)c1noc(C(C)N2CCN(CCN3CCCC3=O)CC2)n1 (stereo unspecified),-2.358
11,CCOc1cccc(CCNC(=O)Cc2ccccc2O)n1,-26.19
12,CN(C)CCN1C(=O)CC[C@@H]2[C@H]1CCN2C(=O)c1ccc(C#N)cc1.O=C(O)C(F)(F)F,-26.6
13,CC(C)(C)CC(=O)NCC1CCCS1 (stereo unspecified),-1.096
14,COc1cc(-c2cc(N)ncn2)cc(OC)c1OC,113.5
15,O=C(O)C(F)(F)F.O=S(=O)(NC[C@]12COC[C@H]1CN(CCc1ccccc1)C2)C1CC1,-3.746
16,CC(C)c1nc(C2CCCN(C(=O)Cc3cccnc3)C2)no1 (stereo unspecified),-1.83
17,CCOC(=O)CNC(=O)C1OC(c2ccccc2)=NN1C(C)=O (stereo unspecified),105.7
18,Cc1cn(CC(=O)NCC(=O)NC2CC2)c2ccccc12,-10.11
19,CCC[C@@H]1CN(Cc2cc3c(cc2OC)OCCO3)C[C@H]1C(=O)O,-0.5486
20,CCN(Cc1ccc(CN(C)C)cc1)C(=O)c1ccncc1O,4.477
21,Cc1ccc(-c2nc(CN3CCn4c(nnc4C4CC4)C3)cs2)o1,3.918
22,O=C(NCc1cc[nH]n1)N1CCC(Oc2ccccc2Cl)CC1,-25.2
23,CCc1n[nH]c(C2CN(C(=O)c3ccc4c(c3)CCCC4)CCO2)n1 (stereo unspecified),128.9
